Results on 36 compounds are retold here after PubChem BioAssay.

Molecules are shown by their SMILES.

This assay in a line: small molecules captured by biotinylated probe aFGF10 – biochemical, small-molecule microarray, fluorescence 635/667, stem cell growth factor project, primary screen (AID 1071).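 Note: score merges 667 nm spot intensity and signal to noise from triplicate slides.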 Conditions: higher = more signal.
In turn, `CCCNC(=O)[C@@]1(Sc2ccc(C)cc2)CC(=O)N(Cc2ccccc2Cl)[C@@H]1c1ccc(CO)cc1` yielded a composite z-score of 0.122.

Compound `C[C@H]1COC(=O)[C@H](Cc2ccccc2)NC(=O)[C@@H](C)COC(=O)[C@H](Cc2ccccc2)NC1=O` returned a composite z-score of 0.718.

`CC(C)N1CC=CC23O[C@@H]4/C=C\CCCOC(=O)C4[C@H]2C(=O)N(CCO)[C@@H]3C1=O` (stereo partly specified) displayed a composite z-score of -0.958.

`COC(=O)[C@@]1(Cc2ccc(OC)cc2)[C@H]2c3cc(C(=O)N(C)C)n(CCc4ccc(OC)c(Br)c4)c3C[C@H]2CN1C(=O)c1ccccc1`: the composite z-score was found to be 1.03.

In turn, `COCCOC(=O)N1C(=O)[C@@]2(c3cc(C#CCCO)ccc31)[C@H](c1ccc(O)cc1)N1[C@H](c3ccccc3)[C@H](c3ccccc3)OC(=O)[C@H]1[C@@H]2C(=O)Nc1nc2ccccc2s1` showed a composite z-score of 0.892.

`C=CC[C@]1(C(=O)N2CCCCC2)N=C(c2ccc(OCCCO)cc2)O[C@H]1c1ccccc1N=[N+]=[N-]` showed a composite z-score of 0.984.

In turn, `CCCC=C(CCC)[C@@H](NS(=O)(=O)c1cccc(C(F)(F)F)c1)c1ccc(C(=O)OC)cc1` returned a composite z-score of -0.0446.

Compound `COc1ccc([Si](C)(C)[C@@H]2[C@@H](CC(=O)N(CCO)Cc3ccccc3)O[C@]3(C(=O)N(Cc4cccc(N5CCC5=O)c4)c4ccccc43)[C@H]2C)cc1` had a composite z-score of 0.434.

Take `COc1cc([C@@H]2N[C@H](C(=O)O)Cc3c2[nH]c2ccccc32)cc(OC)c1OC`: the composite z-score turned out to be 0.28.

`COCC(=C=CC[C@H](O)c1ccc(OCCO)cc1)C[C@H](O)c1ccccn1`: the composite z-score was -0.106.

Consider `COCCOC(=O)N1C(=O)[C@@]2(c3cc(C#CC4(O)CCCCCC4)ccc31)[C@H](C(=O)N1CCCCCCC1)[C@H]1C(=O)O[C@H](c3ccccc3)[C@H](c3ccccc3)N1[C@@H]2c1ccc(O)cc1`, for which the composite z-score was determined as 0.345.

Regarding `C=CCC(OC(C)=O)[C@@H]1[C@@H](N(Cc2cc3ccccc3o2)C(=O)c2ccc(C)cc2)c2cc(OCCCO)ccc2N1C(=O)c1ccc2ccccc2n1` (stereo partly specified), the composite z-score was found to be 0.394.

In turn, `C=C(COC)C(=O)CC[C@H](OC(=O)c1ccccc1-c1ccccc1C(=O)O)c1cccc(OCCO)c1` showed a composite z-score of 0.24.

`CC(C)[Si](OCC[C@H]1O[C@]2(C(=O)N(Cc3ccccc3)c3ccccc32)[C@@H](C)[C@@H]1[Si](C)(C)O)(C(C)C)C(C)C` displayed a composite z-score of 0.164.

On to `CO[C@H]1COC(=O)CC=C[C@H](C)[C@@H](OC)COC(=O)CC=C[C@@H]1C`, for which the composite z-score stood at 0.227.

In turn, `COCCOC(=O)N1C(=O)[C@@]2(c3cc(C#CC4=CCCCC4)ccc31)[C@H](C(=O)NC[C@H](O)c1ccccc1)[C@H]1C(=O)O[C@H](c3ccccc3)[C@H](c3ccccc3)N1[C@@H]2c1ccccc1OCCO` gave a composite z-score of 0.467.

Take `COc1cc2c(cc1OC)CN(C(=O)[C@H]1[C@@H]3C(=O)O[C@@H](c4ccccc4)[C@@H](c4ccccc4)N3[C@@H](c3ccc(O)cc3)[C@]13C(=O)Nc1ccc(C#CC4(O)CCCCCC4)cc13)CC2`: the composite z-score was 1.12.

Compound `CN(C)C(=O)[C@@]1(Cc2ccccc2N=[N+]=[N-])N=C(c2ccc(OCCCO)cc2)O[C@H]1c1ccccc1CN=[N+]=[N-]` had a composite z-score of 0.665.

Take `CO[C@H]1COC(=O)[C@@H](C)COC(=O)[C@H](Cc2ccccc2)NC(=O)CC=C[C@H]1C`: the composite z-score was 0.131.

`CC(=O)NCCCC[C@@H]1NC(=O)[C@H]2C[C@@H](C(=O)NCCCCCCN(C)C)[C@@H](c3cccc(OCCO)c3)N2C1=O` gave a composite z-score of 1.24.

`C=CCC(OC(C)=O)[C@@H]1[C@@H](N(Cc2ccc(-c3ccccc3)cc2)C(=O)c2ccc(-c3ccccc3)cc2)c2cc(OCCCO)ccc2N1C(=O)Cc1ccc(OC)cc1` (stereo partly specified) had a composite z-score of 0.27.

In turn, `COCCCNC(=O)[C@@H]1c2ccccc2C(=O)N(CC23CC4CC(CC(C4)C2)C3)[C@H]1c1ccc(CO)cc1` displayed a composite z-score of 0.325.

As to `C=CCN1C(=O)[C@]2(O[C@H](CCn3cc(CCO)nn3)[C@@H]([Si](C)(C)c3ccc(OC)cc3)[C@@H]2C)c2cc(NC(=O)c3ccc(OC)cc3)ccc21`, the composite z-score was -0.0488.

As for `C=C(CCCC)/C(=C/C[C@@H](OC(=O)c1ccncc1)c1ccc(CO)o1)c1cnc2ccccc2c1`, the composite z-score was 1.08.

`COC(=O)Cn1c(C(=O)N2CCCC2)cc2c1C[C@H]1CN(C(=O)c3ccccc3)[C@@](Cc3ccc(OC)cc3)(C(=O)OC)[C@@H]21` gave a composite z-score of 0.495.

Take `C=C(CCCC)C(=O)CC[C@@H](OC(C)=O)c1ccccc1OCCO`: the composite z-score was -0.34.

Turning to `CCOC(=O)C[C@H]1[C@H](OC(=O)c2cc3ccccc3oc2=O)[C@@H](NC(=O)C2CCCCC2)c2cc(OCCCO)ccc2N1C(=O)c1ccc2ccccc2n1`, the composite z-score was 0.414.

As for `COC(=O)C(CC#Cc1ccc2c(c1)[C@]1(C(=O)N2)[C@H](C(=O)N2CCCCCCC2)[C@H]2C(=O)O[C@H](c3ccccc3)[C@H](c3ccccc3)N2[C@@H]1c1ccc(O)cc1)C(=O)OC`, the composite z-score was -0.542.

Compound `C=C[C@H](OC)[C@@H](OC(=O)Nc1ccc(SC)cc1)c1ccc(O)c(F)c1` displayed a composite z-score of 0.2.

`O=C1O[C@@H](c2ccccc2)[C@@H](c2ccccc2)N2[C@@H](c3ccc(OCCO)cc3)[C@]3(C(=O)Nc4ccc(C#CCCO)cc43)[C@@H](C(=O)N3CCN(c4ncccn4)CC3)[C@H]12`: the composite z-score worked out at 0.617.

In the case of `C=CCC(OC(C)=O)[C@@H]1[C@@H](N(Cc2cccc3ccccc23)C(=O)Cc2ccc(F)cc2)c2cc(OCCCO)ccc2N1C(=O)Cc1ccc2ccccc2c1` (stereo partly specified), the composite z-score was -0.169.

In the case of `O=C1O[C@@H](c2ccccc2)[C@@H](c2ccccc2)N2[C@@H](c3ccc(O)cc3)[C@]3(C(=O)Nc4ccc(C#CC5(O)CCCCCC5)cc43)[C@@H](C(=O)Nc3nc4ccccc4s3)[C@H]12`, the composite z-score was determined as 0.814.

For `C#CCCCON=C1C[C@@H](O)[C@@H](O)[C@@H]2[C@@H]3C(=O)N(Cc4ccc5c(c4)OCO5)C(=O)[C@@H]3CC[C@@H]12`, the composite z-score is 0.456.

In turn, `O=C1O[C@H](c2ccccc2)[C@H](c2ccccc2)N2[C@H]1[C@@H](C(=O)NC[C@H](O)c1ccccc1)[C@]1(C(=O)Nc3ccc(C#CC4(O)CCCCCC4)cc31)[C@H]2c1ccc(OCCO)cc1` gave a composite z-score of 0.577.

`CCOC(=O)C1=C[C@@H](c2ccccc2)N(S(=O)(=O)c2ccc(C)cc2)[C@H]1c1ccc(F)cc1` displayed a composite z-score of 0.493.

The compound `O=[N+]([O-])c1ccc(C[n+]2ccc3ccc(O)cc3c2)o1` displayed a composite z-score of 0.169.
